{"source": "PubChem BioAssay (Tox21)", "note": "“And” between values parts separate entries of the source, which are not always exact repeats. Equal entries are not always repeated. Inconclusive results are not listed. Entries that show only a call come without a potency. Some compounds were tested as several samples or in several runs, with calls that do not always agree. The source made the active and inactive calls. Unless noted, calls come from the whole dose curve."}
{"target": "Nuclear receptor ROR-gamma (Homo sapiens) (UniProt P51449)", "assay": "qHTS assay to identify small molecule antagonists of the retinoid-related orphan receptor gamma (ROR-gamma) signaling pathway (AID 1159521; active = well fitted inhibition curve with a large enough effect in the repeat runs; note: nearly all actives have a fitted effect of over 50% in size; note: potency is the fitted concentration of half-maximal effect; for activity change, negative = inhibition: top concentration of the series differs between compounds)", "settings": "Tet-on RORgamma CHO cells, RORE-luciferase, 16 h; series mostly up to 92.4 µM; activity change, negative = inhibition: at the top concentration", "how_it_was_run": "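Inducible-expression reporter assay: doxycycline (1 uM final) switched on RORγ in CHO cells bearing a ROR response element-luciferase construct, with test compounds present from 2 h beforehand. Decreased luminescence after 16 h defined antagonist activity.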"}
{"compound": "O=C(O)CC[N+](=O)[O-]", "activity change, negative = inhibition": "-3.31% (inactive)"}
{"compound": "Cc1ccc(OP(=O)(Oc2ccc(C)cc2)Oc2ccc(C)cc2)cc1", "Potency": "12.2 µM (active)"}
{"compound": "CCC(C)c1cc([N+](=O)[O-])cc([N+](=O)[O-])c1O", "note": "(configuration not stated)", "Potency": "inactive and 7.7 µM (active)"}
{"compound": "CC(C)c1ccc(CO)cc1", "Potency": "inactive"}
{"compound": "c1nc[nH]n1", "Potency": "inactive"}
{"compound": "Cc1cc(Cl)ccc1OCCCC(=O)O", "Potency": "inactive"}
{"compound": "CCCCCCCCOC(=O)c1ccccc1C(=O)OCCCCCCCC", "Potency": "inactive"}
{"compound": "CN(C)c1ccc(C(=O)c2ccc(N(C)C)cc2)cc1", "Potency": "inactive"}
{"compound": "NNC(=S)NN", "Potency": "56 µM (active)"}
{"compound": "CC(O)CCO", "note": "(configuration not stated)", "Potency": "inactive"}
{"compound": "CCCCNC(=O)n1c(NC(=O)OC)nc2ccccc21", "activity change, negative = inhibition": "21.7% (inactive)"}
{"compound": "C=CCN(CC=C)C(=O)C(Cl)Cl", "Potency": "inactive"}
{"compound": "COc1ccc(C=O)cc1", "Potency": "inactive"}
{"compound": "Nn1cnnc1", "Potency": "inactive"}
{"compound": "O=C(CCl)c1ccccc1", "Potency": "inactive and 54.5 µM (active)"}
{"compound": "C=CCc1ccc2c(c1)OCO2", "Potency": "inactive"}
{"compound": "CCC(C)(c1ccc(O)cc1)c1ccc(O)cc1", "Potency": "54.4 µM (active)"}
{"compound": "Cc1cc(C)cc(C)c1", "Potency": "inactive"}
{"compound": "N#CCCCl", "Potency": "inactive"}
{"test_system": "not listed separately", "assay": "qHTS assay to identify small molecule agonists of the AP-1 signaling pathway - cell viability counter screen (AID 1159525); note: nearly all actives have a fitted effect of over 55% in size", "settings": "ME-180 AP-1-bla cells viability, ATP luminescence, 5 h; series mostly up to 76.8 µM; viability change, negative = cytotoxic: at the top concentration", "how_it_was_run": "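ME-180 AP-1-bla, 2500 cells/well, Opti-MEM + 0.5% dialyzed FBS; overnight 37 °C; cpd 15-pt titration, 5 h 37 °C; CellTiter-Glo 30 min RT; luminescence read; normalised to TOAB and DMSO controls.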"}
{"compound": "c1ccc(N=Nc2ccccc2)cc1", "Potency": "inactive"}
{"compound": "O=P(O)(O)CCCl", "Potency": "inactive"}
{"compound": "CCCCCCOC(=O)c1ccccc1C(=O)OCCCCCC", "Potency": "inactive"}
{"compound": "CCCCCCCCCCCOC(=O)c1ccccc1C(=O)OCCCCCCCCCCC", "viability change, negative = cytotoxic": "-8.15% (inactive)"}
{"compound": "Nc1cccnc1", "Potency": "inactive"}
{"compound": "CCN(CC)N=O", "Potency": "inactive"}
{"compound": "C=CCc1ccc(OC)cc1", "Potency": "inactive"}
{"compound": "Oc1ccc(-c2ccccc2)cc1", "Potency": "inactive"}
{"compound": "COP(=S)(OC)Oc1ccc([N+](=O)[O-])cc1", "Potency": "inactive"}
{"compound": "CCCCN(CCCC)N=O", "Potency": "inactive"}
{"compound": "Brc1ccc(Oc2cc(Br)c(Br)cc2Br)c(Br)c1", "Potency": "inactive"}
{"compound": "N[C@@H](Cc1ccc(N(CCCl)CCCl)cc1)C(=O)O", "Potency": "inactive"}
{"compound": "CC1(C)C(C=C(Cl)Cl)C1C(=O)OC(C#N)c1cccc(Oc2ccccc2)c1", "note": "(configuration not stated)", "Potency": "inactive"}
{"compound": "Nc1ccc(Cl)cc1N", "Potency": "inactive"}
{"compound": "NCc1cccnc1", "Potency": "inactive"}
{"compound": "Oc1cc(Cl)c(Cl)cc1Cl", "Potency": "inactive"}
{"compound": "CCOc1cc(C=O)ccc1O", "Potency": "inactive"}
{"compound": "C#CCOS(=O)OC1CCCCC1Oc1ccc(C(C)(C)C)cc1", "note": "(configuration not stated)", "Potency": "inactive"}
{"compound": "NNC(N)=S", "Potency": "inactive"}
{"compound": "O=C(O)CC[N+](=O)[O-]", "Potency": "inactive"}
{"compound": "Cc1ccc(OP(=O)(Oc2ccc(C)cc2)Oc2ccc(C)cc2)cc1", "Potency": "inactive"}
{"compound": "CCC(C)c1cc([N+](=O)[O-])cc([N+](=O)[O-])c1O", "note": "(configuration not stated)", "Potency": "inactive"}
{"compound": "CC(C)c1ccc(CO)cc1", "Potency": "inactive"}
{"compound": "c1nc[nH]n1", "Potency": "inactive"}
{"compound": "Cc1cc(Cl)ccc1OCCCC(=O)O", "Potency": "inactive"}
{"compound": "CCCCCCCCOC(=O)c1ccccc1C(=O)OCCCCCCCC", "Potency": "inactive"}
{"compound": "CN(C)c1ccc(C(=O)c2ccc(N(C)C)cc2)cc1", "Potency": "inactive"}
{"compound": "NNC(=S)NN", "Potency": "inactive"}
{"compound": "CC(O)CCO", "note": "(configuration not stated)", "Potency": "inactive"}
{"compound": "CCCCNC(=O)n1c(NC(=O)OC)nc2ccccc21", "viability change, negative = cytotoxic": "0.353% (inactive)"}
{"compound": "C=CCN(CC=C)C(=O)C(Cl)Cl", "Potency": "inactive"}
{"compound": "COc1ccc(C=O)cc1", "Potency": "inactive"}
{"compound": "Nn1cnnc1", "Potency": "inactive"}
{"compound": "O=C(CCl)c1ccccc1", "Potency": "inactive"}
{"compound": "C=CCc1ccc2c(c1)OCO2", "Potency": "inactive"}
{"compound": "CCC(C)(c1ccc(O)cc1)c1ccc(O)cc1", "Potency": "inactive"}
{"compound": "Cc1cc(C)cc(C)c1", "Potency": "inactive"}
{"compound": "N#CCCCl", "Potency": "inactive"}
